Data published in PubChem BioAssay AID1159580 (chemical genetic matrix, 2015).
“And” between values parts separate entries of the source, which are not always exact repeats. Equal values may be shown once. The whole screen tested about 5,500 compounds, of which about 2,000 (36%) were called active. Roughly 18% stayed inconclusive and do not appear here. The list shows a part of the results. Unmarked numbers belong to inactive results. Rule as the data show it: active = normalized growth mostly below about 0.91 (no sharp cut-off); inconclusive = no clear call, values can overlap the other calls; inactive = mostly above about 0.92.

Assay: chemical genetic growth profiling, strain panel (AID 1159580);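 also: tested at 20 µM; growth read once vehicle control cultures reached saturation at 30 °C; 1 = growth at the plate median or of vehicle wells; lower values mean less growth of the strain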
Details: S. cerevisiae deletion strains, growth OD

C[C@@H]1CC[C@@]2(OC1)OC1C(O)C3C4CC[C@H]5C[C@H](O[C@@H]6O[C@H](CO)[C@H](O[C@@H]7O[C@H](CO)[C@@H](O)[C@H](O[C@@H]8OC[C@@H](O)[C@H](O)[C@H]8O)[C@H]7O[C@@H]7O[C@H](CO)[C@H](O)[C@H](O[C@@H]8O[C@H](CO)[C@@H](O)[C@H](O)[C@H]8O)[C@H]7O)[C@H](O)[C@H]6O)[C@H](O)C[C@]5(C)C4CC[C@]3(C)C1[C@@H]2C (stereo partly specified)
normalized growth (locus YAL013W, strain DEP1, active compounds read low): 0.0526 (active) | normalized growth (locus YAL021C, strain ccr4, active compounds read low): 0.988 | normalized growth (locus YAL026C, strain drs2, active compounds read low): 1.01 | normalized growth (locus YAL030W, strain snc1, active compounds read low): 1.02 | normalized growth (locus YBL061C, strain skt5, active compounds read low): 1.01 | normalized growth (locus YBR009C, strain hhf1, active compounds read low): 0.942 | normalized growth (locus YBR021W, strain FUR4, active compounds read low): 0.0876 (active) | normalized growth (locus YBR023C, strain chs3, active compounds read low): 1.01 | normalized growth (locus YBR171W, strain sec66, active compounds read low): 0.986 | normalized growth (locus YBR229C, strain ROT2, active compounds read low): 0.0499 (active) | normalized growth (locus YBR231C, strain swc5, active compounds read low): 0.99 | normalized growth (locus YBR279W, strain paf1, active compounds read low): 1.02 | normalized growth (locus YCL011C, strain gbp2, active compounds read low): 0.986 | normalized growth (locus YCL016C, strain dcc1, active compounds read low): 0.995 | normalized growth (locus YCL029C, strain bik1, active compounds read low): 0.0554 (active) | normalized growth (locus YCL061C, strain MRC1, active compounds read low): 0.999 | normalized growth (locus YCL069W, strain vba3, active compounds read low): 1.02 | normalized growth (locus YCR088W, strain abp1, active compounds read low): 1.01 | normalized growth (locus YDL005C, strain med2, active compounds read low): 1.06 | normalized growth (locus YDL035C, strain GPR1, active compounds read low): 0.0509 (active) | normalized growth (locus YDL040C, strain nat1, active compounds read low): 1.02 | normalized growth (locus YDL074C, strain BRE1, active compounds read low): 0.0891 (active) | normalized growth (locus YDL101C, strain DUN1, active compounds read low): 0.0606 (active) | normalized growth (locus YDL185W, strain tfp1, active compounds read low): 0.0577 (active) | normalized growth (locus YDL192W, strain arf1, active compounds read low): 0.0632 (active) | normalized growth (locus YDR001C, strain nth1, active compounds read low): 1.02 | normalized growth (locus YDR069C, strain doa4, active compounds read low): 1.03 | normalized growth (locus YDR101C, strain arx1, active compounds read low): 0.0567 (active) | normalized growth (locus YDR137W, strain rgp1, active compounds read low): 0.509 (active) | normalized growth (locus YDR150W, strain NUM1, active compounds read low): 0.0485 (active) | normalized growth (locus YDR159W, strain sac3, active compounds read low): 0.84 (active) | normalized growth (locus YDR162C, strain NBP2, active compounds read low): 0.0515 (active) | normalized growth (locus YDR195W, strain ref2): 0.61 (active) | normalized growth (locus YDR297W, strain sur2, active compounds read low): 1.02 | normalized growth (locus YDR318W, strain mcm21, active compounds read low): 0.0561 (active) | normalized growth (locus YDR334W, strain swr1, active compounds read low): 1.02 | normalized growth (locus YDR335W, strain msn5, active compounds read low): 0.907 (active) | normalized growth (locus YDR388W, active compounds read low): 0.0552 (active) | normalized growth (locus YDR392W, strain spt3, active compounds read low): 0.919 | normalized growth (locus YDR502C, strain sam2, active compounds read low): 0.0624 (active) | normalized growth (locus YEL003W, strain gim4, active compounds read low): 1 | normalized growth (locus YEL037C, strain rad23, active compounds read low): 1.02 | normalized growth (locus YEL061C, strain CIN8 (second series), active compounds read low): 0.999 | normalized growth (locus YER015W, strain faa2, active compounds read low): 1.02 | normalized growth (locus YER016W, strain bim1, active compounds read low): 0.977 | normalized growth (locus YER110C, active compounds read low): 0.0702 (active) | normalized growth (locus YER111C, strain swi4, active compounds read low): 0.642 (active) | normalized growth (locus YER155C, strain BEM2 (second series), active compounds read low): 1.01 | normalized growth (locus YER155C, strain BEM2, active compounds read low): 0.0639 (active) | normalized growth (locus YER167W, strain BCK2, active compounds read low): 0.0533 (active) | normalized growth (locus YFR010W, strain ubp6, active compounds read low): 1.01 | normalized growth (locus YGL078C, strain dbp3, active compounds read low): 0.0574 (active) | normalized growth (locus YGL086W, strain mad1, active compounds read low): 0.0591 (active) | normalized growth (locus YGL167C, strain pmr1, active compounds read low): 0.749 (active) | normalized growth (locus YGL173C, strain kem1, active compounds read low): 1 | normalized growth (locus YGL227W, strain vid30, active compounds read low): 1.03 | normalized growth (locus YGL240W, strain doc1, active compounds read low): 0.846 (active) | normalized growth (locus YGL248W, strain PDE1, active compounds read low): 0.0484 (active) | normalized growth (locus YGL253W, strain hxk2, active compounds read low): 1.02 | normalized growth (locus YGR078C, strain PAC10, active compounds read low): 0.0519 (active) | normalized growth (locus YGR135W, strain pre9, active compounds read low): 0.0583 (active) | normalized growth (locus YGR252W, strain gcn5, active compounds read low): 0.173 (active) | normalized growth (locus YHR013C, strain ard1, active compounds read low): 1.03 | normalized growth (locus YHR027C, strain rpn1, active compounds read low): 1.02 | normalized growth (locus YHR030C, strain SLT2, active compounds read low): 0.0897 (active) | normalized growth (locus YHR079C, strain IRE1 (second series), active compounds read low): 0.0526 (active) | normalized growth (locus YHR079C, strain IRE1, active compounds read low): 0.12 (active) | normalized growth (locus YHR094C, strain hxt1, active compounds read low): 0.0539 (active) | normalized growth (locus YHR129C, strain ARP1, active compounds read low): 0.0547 (active) | normalized growth (locus YHR142W, strain chs7, active compounds read low): 0.876 | normalized growth (locus YHR200W, strain rpn10, active compounds read low): 0.0577 (active) | normalized growth (locus YIL066C, strain RNR3, active compounds read low): 0.0505 (active) | normalized growth (locus YIL073C, strain SPO22, active compounds read low): 0.119 (active) | normalized growth (locus YIL125W, strain kgd1, active compounds read low): 0.0532 (active) | normalized growth (locus YIR030C, strain dcg1, active compounds read low): 0.054 (active) | normalized growth (locus YJL092W, strain hpr5, active compounds read low): 1.01 | normalized growth (locus YJL095W, strain BCK1 (second series), active compounds read low): 1.01 | normalized growth (locus YJL095W, strain BCK1, active compounds read low): 0.059 (active) and 0.105 (active) | normalized growth (locus YJL115W, strain asf1, active compounds read low): 1.03 | normalized growth (locus YJL129C, strain trk1, active compounds read low): 0.944 | normalized growth (locus YJL134W, strain LCB3, active compounds read low): 0.0488 (active) | normalized growth (locus YJL154C, strain vps35, active compounds read low): 1.01 | normalized growth (locus YJL164C, strain tpk1, active compounds read low): 0.933 | normalized growth (locus YJL166W, strain qcr8, active compounds read low): 0.969 | normalized growth (locus YJL168C, strain set2, active compounds read low): 0.0534 (active) | normalized growth (locus YJL187C, strain SWE1 (second series), active compounds read low): 0.0518 (active)
